# Screening results as filed in PubChem.
# p53ts 32C kill – p53ts cell cytotoxicity, permissive temperature; AID 924; hit rate 0.93% among 130,000; H1299-p53A138V at 32C, ATP luminescence viability, 24 h; Potency, µM (doses to about 46.1 µM), actives largely listed as cytotoxic; note: nearly all actives have a fitted effect of over 55% in size
#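 Cells: H1299 p53ts (A138V), 600/well, pre-incubated 16–30 h at 37C. Cpd up to 46 uM, 24 h, 32C. Readout: ATPlite luminescence, 20 min RT. Normalization: DMSO vs tamoxifen 100 uM. AC50 by Hill equation.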
# p53ts 39C tox – kills p53ts cells at the nonpermissive temperature; H1299-p53A138V viability at 39C, ATP luminescence, 24 h; AID 902; Potency, µM (highest dose often 46.1 µM), usual class: cytotoxic; hit rate 1.5% among 130,000; note: nearly all actives have a fitted effect of over 55% in size
# Peg3 imprint – induces erasure of genomic imprints in mouse ES cells. mouse ES Peg3-LacZ reporter, beta-gal luminescence, 40 h. Potency, µM (highest dose often 60.7 µM), usual class: activators. AID 1948. hit rate 0.02% among 110,000
#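 Readout: BetaGlo luminescence (5 min, room temp) for LacZ from the normally silent maternal Peg3 allele in female Peg3LacZ-Neo ES cells. Cells 300/well, 40 h, 37C, 5% CO2. Data normalized per plate to negative controls.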
# IkB signaling – suppresses IkB signaling in ABC-DLBCL reporter cells; ABC-DLBCL IkBa-CBG/CBR dual luciferase ratio, 4 h; response scale: scaled: untreated 0%, proteasome inhibitor 100%; Potency, µM (titrated, usually from 57.1 µM); hit rate 0.04% among 110,000; active = well fitted curve in the direction sought with a large enough effect in the signal ratio, not every such curve was filed as active; inconclusive = small, poorly fitted or top-dose-only effect, or a change in a side signal; the % refers to the signal ratio;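 note: the direction sought is a rising ratio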
#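 Luminescence ratio of IκBα-fused green versus native red beetle luciferase in OCI-Ly3 cells, 4 h post-doxycycline with compound; red signal alone, scaled from basal (0%) to zero light (-100%), flagged nonspecific or cytotoxic effects.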
# Hits are given with their value; - = inactive; ? = inconclusive; . = no result shown; [ ] = remark or other dose. Rows were chosen to be rich in hits. Some 1.6% of all compounds tested hit in one or more screens of this group. Unless noted, calls come from the whole dose curve; as a rule, active = well fitted curve in the direction sought with a large enough effect; inconclusive = small, poorly fitted or top-dose-only effect, or another doubt; inactive = no such curve, though single readings can be large; an effect the other way counts as inactive or inconclusive.
SMILES,p53ts 32C kill,p53ts 39C tox,Peg3 imprint,IkB signaling
COc1ccc(NC(=O)CCS(=O)(=O)c2nc(-c3ccc4c(c3)OCO4)cc(C(F)(F)F)n2)cc1OC,?,-,-[10.9 µM],?
COc1cc(NC(=O)CSc2nc(-c3cccs3)cc(C(F)(F)F)n2)cc(OC)c1OC,-,-,-[10.9 µM],-
COc1ccc(-c2nc(SCC(=O)Nc3cccc(C(C)=O)c3)n[nH]2)cc1,?,32µM,-[10.9 µM],?
CCOc1ccc(-c2cc(C(=O)N3CCN(c4ccc(C)cc4)C(C)C3)c3ccccc3n2)cc1 (configuration not stated),15.8µM,20µM,-[10.9 µM],-
Oc1cc(O)c2c(c1)O[C@@H](c1ccc(O)c(O)c1)[C@H](O[C@@]1(c3cc(O)c(O)c(O)c3)Oc3cc(O)cc(O)c3[C@H](O)[C@@H]1O)C2,-[9.22 µM],-[9.22 µM],-[10.9 µM],-[11.4 µM]
COc1ccc(-n2ncc3c(N4CCCCC4)ncnc32)cc1,2.51µM,3.16µM,.,.
COc1ccccc1N1CCN(c2ncnc3c2cnn3-c2cc(Cl)ccc2C)CC1,?,12.6µM,-[10.9 µM],?
O=C(O)c1cccc(N=Nc2c(S(=O)(=O)O)ccc3c2C(=O)c2ccccc2C3=O)c1O,-[9.22 µM],-[9.22 µM],-[10.9 µM],-[11.4 µM]
COc1cc2oc(=O)cc(-c3ccc(-c4sccc4C=O)cc3)c2c(OC)c1OC,.,.,-,.
CCc1nn2cc(-c3ccccc3)nc2s1,10µM,16µM,-,?
COc1ccc(CCNC(=O)Cn2c(=O)c3cccn3c3ccc(F)cc32)cc1OC,-,-,-[10.9 µM],-
O=c1c(N2CCCCC2)csc2ccc(F)cc12,-,-,-[10.9 µM],-
CCCn1nnnc1SCC(=O)NCc1cccs1,-,-,-,-
OCc1ccccc1OCCOc1ccc(Cl)c2cccnc12,-,-,-,-
O=C(Nc1ccccc1C(F)(F)F)c1ccc2oc(=O)c(S(=O)(=O)c3ccc(F)cc3)cc2c1,10µM,13µM,-[10.9 µM],?
COc1ccccc1OC[C@H](O)CN1CCN(CC(=O)Nc2c(C)cccc2C)CC1,-,-,.,-
CN(C)S(=O)(=O)c1ccc(Nc2ccc(O)c3c2C(=O)c2c([N+](=O)[O-])ccc(O)c2C3=O)cc1,-[9.22 µM],-[9.22 µM],?,-[11.4 µM]
O=C(Nc1nc2c(s1)C(=O)CCC2)c1ccccc1,12.6µM,15.8µM,-,?
CNc1nnc(-c2ccc(N(C)C)cc2)s1,6.31µM,7.94µM,.,.
Nc1ncnc2nn([C@H]3O[C@@H](CO)[C@@H](O)[C@H]3O)nc12,-[9.22 µM],-[9.22 µM],-[10.9 µM],-[11.4 µM]
COCCn1c(-c2ccc(Cl)cc2)cnc1SCC(=O)NCc1cccs1,?,25.1µM,-,?
COc1ccccc1Nc1c2c(nc3ccc(NC(=O)c4ccc(N(C)C)cc4)cc13)CCCC2,-,-,-[10.9 µM],?
CCCC[C@H](CC)CN=C(N)NC(N)=NCCCCCCN=C(N)NC(N)=NC[C@@H](CC)CCCC,-,13µM,-,-
COc1ccc(F)cc1S(=O)(=O)Nc1cccc(-c2ccc(N3CCC(C)CC3)nn2)c1,?,7.9µM,-[10.9 µM],-
CCOC(=O)C1(N(CC)CC)Sc2cc(C)ccc2NC1=O (configuration not stated),-,16µM,-,-
SMILES,p53ts 32C kill,p53ts 39C tox,Peg3 imprint,IkB signaling
O=C(CCS(=O)(=O)c1nc(-c2ccc3c(c2)OCO3)cc(C(F)(F)F)n1)Nc1ccccc1C(F)(F)F,?,7.94µM,-[10.9 µM],-
Cc1cccc(C(=O)Nc2sc3c(c2C(=O)O)CCCC3)c1,?,13µM,-[10.9 µM],?
CC1CCN(c2ccc(-c3cccc(NS(=O)(=O)c4ccc(Cl)s4)c3)nn2)CC1,6.31µM,3.98µM,-[10.9 µM],?
O=C(Oc1ccccc1)n1c(=O)oc2ccc(Cl)cc21,-,-,.,.
CCN1c2ccccc2NC2N=C(OC)C(c3ccccc3)C21 (configuration not stated),?,12.6µM,-,?
O=C(CSc1nc(-c2ccccc2)no1)N1CCN(c2ccccc2F)CC1,-,-,-[10.9 µM],?
CCCCC[C@@H](O)[C@@H]1C(=O)O[C@@H](C)[C@@H](O)\C=C/C=C\C=C/C=C\C=C(\C)[C@H](O)C[C@H](O)C[C@H](O)C[C@H](O)C[C@H](O)C[C@H](O)C[C@@H]1O,.,.,.,-[11.4 µM]
COc1ccc(C)cc1S(=O)(=O)Nc1cccc(-c2ccc(N3CCC(C)CC3)nn2)c1,-,?,-[10.9 µM],?
Cc1nn2cc(-c3ccc(-c4ccccc4)cc3)nc2s1,-,-,-,?
CCOC(=O)N1CCN(C(=O)c2cc(-c3ccc(OCC)cc3)nc3ccccc23)CC1,5.01µM,10µM,-,-
Cc1ccc(NC(=O)c2ccc3c(c2)NC(=O)c2ccccc2S3)cc1,-,?,-[10.9 µM],?
O=C(OC1CCc2ccccc2C1=O)c1ccccc1O (configuration not stated),-,-,-,-
CS(=O)c1nc(-c2ccc(Br)cc2)cc(-c2ccccc2)c1C#N (configuration not stated),20µM,?,-,?
Oc1ccc(CN2CCN(Cc3ccccc3)CC2)c2cccnc12,?,-,-,-
Oc1c(I)cc(Cl)c2cccnc12,?,7.9µM,-,?
CC(C)Cn1c(/C=C/c2ccc(F)cc2)nc2ccccc21,13µM,10µM,-[10.9 µM],?
CN[C@@H](c1ccncc1)[C@@H](NC)c1ccncc1,-[9.22 µM],-[9.22 µM],-[10.9 µM],-[11.4 µM]
CCCC[C@@H]1C[C@H]1C(NC(=O)c1ccccc1)c1ccc(Cl)cc1 (some centres not stated),-,-,-,.
N=C(N)c1ccc(/C=C\c2ccc(C(=N)N)cc2)cc1,-[9.22 µM],-[9.22 µM],-[10.9 µM],-[11.4 µM]
CC#C[C@]1(O)CC[C@H]2C3CCC4=CC(=O)CCC4=C3[C@@H](c3ccc(N(C)C)cc3)C[C@@]21C (some centres not stated),.,.,-,.
COc1cc(NC(=O)CCS(=O)(=O)c2nc(-c3cccs3)cc(C(F)(F)F)n2)cc(OC)c1OC,-,12.6µM,-[10.9 µM],?
COCc1nn2cc(-c3ccc(C)cc3)nc2s1,10µM,13µM,-[10.9 µM],-
CCOC(=O)c1ccccc1NC(=O)CSc1nc2ccccc2o1,-,-,-,-
Oc1cc(O)c2c(c1)O[C@H](c1ccc(O)c(O)c1)[C@@H](O)[C@@H]2c1c(O)cc(O)c2c1O[C@@H](c1ccc(O)c(O)c1)[C@H](O)C2,-[9.22 µM],-[9.22 µM],-[10.9 µM],-[11.4 µM]
COc1ccc(S(=O)(=O)Nc2cccc(-c3ccc(N4CCCC4)nn3)c2)cc1OC,-,-,-[10.9 µM],?
SMILES,p53ts 32C kill,p53ts 39C tox,Peg3 imprint,IkB signaling
O=C(O)[C@H]([C@H]1NCCS1)N1C(=O)c2ccccc2C1=O,-[9.22 µM],-[9.22 µM],.,-[11.4 µM]
CC(=O)c1cccc(NS(=O)(=O)c2cccc(C(=O)O)c2)c1,-,-,.,.
CCCCN1C(=O)C(O)(CC(=O)c2ccc(C(C)(C)C)cc2)c2ccccc21 (configuration not stated),?,12.6µM,-[10.9 µM],?
COc1ccc(NC(=O)Cn2c(=O)n(-c3ccccc3)c(=O)c3ccc(C(=O)NCc4ccc5c(c4)OCO5)cc32)cc1,?,-,-[10.9 µM],-
COc1ccc(Cl)cc1-c1ccc(C(=O)O)o1,.,.,-,.
COc1ccc(NC(=O)CCS(=O)(=O)c2nc(-c3cccs3)cc(C(F)(F)F)n2)cc1OC,?,3.98µM,-[10.9 µM],?
CCCCCCC1C(C#N)=C(N)OC2=C1C(=O)CCC2 (configuration not stated),13µM,16µM,-,-
